“And” between values parts separate entries of the source, which are not always exact repeats. Equal values may be shown once. Compounds without any hit were thinned out: in the full panel of roughly 83,000, 20% have a hit.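 Assay: single dose, 48 h. Readout: percent growth (0 = no net growth; negative = cell death). Active: <10.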 The source made the active and inactive calls.

The test system of the test is PC-3 prostate. The test can be described thus: NCI-60 one-dose screen, 48 h (100 = growth as untreated, 0 = no growth, -100 = all killed). Particulars: 10 µM unless noted.
For the compound `CC1CCCC(=O)O1` (stereo unspecified), the growth was 96.2% (inactive) and 95.1% (inactive). The result for `Cc1ccc(S(=O)(=O)NCN2C(=O)c3ccccc3C2=O)cc1` reads 102% (inactive); that for `O=C(N/N=C/c1cccc2ccccc12)C1CC1`, 100% (inactive) and 102% (inactive). The same measure for `CN(C)CCCNC1=C(Cl)C(=O)c2ccccc2C1=O`: 56.8% (inactive) and 53.6% (inactive); for `COc1ccc2nc(Cl)cc(C)c2c1`: 99.2% (inactive) and 82.3% (inactive); for `CN(C)c1ccc(C(=C2C=CC(=[N+](C)C)C=C2)c2ccccc2Cl)cc1`: -19.5% (active). The result for `OCc1ccccn1` reads 97.8% (inactive); that for `Nc1ccccc1SC1CC(=O)N(c2cccc3ccccc23)C1=O` (stereo unspecified), 87.7% (inactive). In the case of `CC(=O)Nc1cccc2c1CCCC2`, the growth is 87.8% (inactive) and 90.2% (inactive).

Consider `CCN1CCN(CCNc2nccc(-c3c(-c4cccc(O)c4)nc4sccn34)n2)S1(=O)=O`, for which the growth was 63.9% (inactive) and 77.9% (inactive). The result for `NC(=O)c1ccccc1OCC(O)CO` (stereo unspecified) reads 103% (inactive); that for `Nc1ccccc1Nc1ccccc1`, 87.6% (inactive) and 91.7% (inactive). The same measure for `N/C(=N\N=C\c1ccc2c(c1)OCO2)N/N=C\c1ccc2c(c1)OCO2`: 103% (inactive) and 89.6% (inactive).

`N#C/C(=C/c1c(O)ccc2ccccc12)C(N)=O`: the growth is 94% (inactive). The same measure for `Oc1ccc(/C=C/c2ccccc2)cc1`: 70% (inactive) and 43.8% (inactive); for `COc1ccc2ccccc2c1/C=N/N1CCCCC1`: 95.9% (inactive); for `O=C(Nc1cccc(-n2ccc3c(NC(=O)c4ccccc4)nccc32)c1)c1ccc(Cl)c(C(F)(F)F)c1`: -30.6% (active) and 51.1% (inactive). The result for `CCOc1ccc(Nc2c3ccccc3nc3ccccc23)cc1` reads 90.6% (inactive) and 25.6% (inactive) and 39.5% (inactive).

Consider `CCOc1ccc2cc(-c3nn(CC4CCN(C)CC4)c4ncnc(N)c34)ccc2c1`, for which the growth is 85.8% (inactive) and 51.5% (inactive).

As to `C[N+](C)(C)CN1C(=O)c2ccccc2C1=O`, the growth is 96.4% (inactive). The result for `S=C(S)N1CCCC1` reads 84.7% (inactive) and 82.8% (inactive). The same measure for `O=C1C2=C(C(=O)c3ccccc31)C(O)(S(=O)(=O)O)C(O)(S(=O)(=O)O)C1N=CC=CC21` (stereo unspecified): 31.8% (inactive) and 30.2% (inactive); for `Cc1cc(O)c2c(c1)C(=O)c1cc(O)cc(O)c1C2=O`: 67% (inactive) and 77.9% (inactive). The result for `CCN(CC)CCC(CNc1ccnc2cc(Cl)ccc12)c1ccc(OC)cc1` (stereo unspecified) reads 66.5% (inactive) and 62.2% (inactive). `O=[N+]([O-])c1ccc2nc3c4ccccc4c4ccccc4c3nc2c1`: the growth is 55.1% (inactive). As for `COc1cc2nc(N3CCC[C@@H](NC(=O)C4COc5ccccc5O4)C3)nc(N)c2cc1OC` (stereo partly specified), the growth was 92.9% (inactive) and 94.2% (inactive). The result for `NC(=S)NN=C1CCC(C2CCCCC2)CC1` (stereo unspecified) reads 89% (inactive) and 74.1% (inactive). Take `CCOC(=O)c1sc(N)nc1-c1ccccc1`: the growth is 98% (inactive). The same measure for `Cc1ccc2nc3c(nc2c1)-c1cccc2cccc-3c12`: 87.4% (inactive); for `CC(C)N=c1cc2n(-c3ccc(Cl)cc3)c3ccccc3nc-2cc1Nc1ccc(Cl)cc1`: 22.2% (inactive) and 29.7% (inactive) and 8.73% (active). The same measure for `CCN(CC)CCCC(C)Nc1ccnc2cc(Oc3ccccc3)ccc12` (stereo unspecified): 61.9% (inactive) and 67.7% (inactive); for `CN1C(=O)C(N=Nc2ccc([N+](=O)[O-])cc2)SC1=S` (stereo unspecified): 55.5% (inactive) and 50.8% (inactive); for `COc1ccccc1NC(=O)OCC#CCOC(=O)Nc1ccccc1OC`: 102% (inactive) and 89.3% (inactive).

Regarding `O[C@H](c1cc(C(F)(F)F)nc2c(C(F)(F)F)cccc12)[C@@H]1CCCCN1`, the growth was 42.7% (inactive) and 45% (inactive). The result for `N#C/C(=C1C=C/C(=N/O)C(Br)=C/1)c1ccccc1` reads 4.02% (active); that for `CC1=C[C@H]2c3c(c(O)c(O)c4oc5cc(O)cc(O)c5c(=O)c34)[C@H](c3cc(O)c(O)c4oc5cc(O)cc(O)c5c(=O)c34)[C@H]2C(C)(C)C1`, 14.4% (inactive) and -26.9% (active).

Values taken from PubChem BioAssay (NCI).
